In all, about 68,000 compounds went through this assay and about 2,700 (4%) showed an effect of 50% or more. Shown is part of a subset that was picked to be rich in strong results.
test system: Plasmodium berghei; experiment: Screen against P. berghei liver stage (PbLuc), transformed with Luciferase, at 2uM; assay type: functional, HepG2; settings: tested at 2 uM

Compound	INHIBITION [%]
COc1cccc2[nH]cc(CCNC(=O)N3CCCC3CO)c12 (centres undefined)	1.41
Cc1nnc2n1CCN(CCC(=O)Nc1sccc1C#N)C2	-7.41
CNc1nc(CNC(=O)Nc2cccc(Cl)c2OC)cs1	-4.43
CC(=O)Nc1ccc(F)c(S(=O)(=O)NC(C)(C)C)c1	-1.87
Cc1nnc2n1CCN(C(C(=O)N1CCCCC1)c1ccccc1)C2 (centres undefined)	-40.65
O=C(Cc1ccc2c(c1)CCO2)N1CCN(c2nccs2)CC1	-11.34
CC(C)C(=O)NCC(=O)N(C)C1CCCN(CCc2ccccc2)C1 (centres undefined)	15.44
Cc1cnn(CC2CCCN2C(=O)c2ccccc2-n2cccn2)c1 (centres undefined)	76.38
COCCN1CCCC1Cn1nc(C)cc1C (centres undefined)	17.98
CCn1ncc2c1C(COC)N(C(=O)c1cccs1)CC2 (centres undefined)	-23.14
CC(CNC(=O)c1nnn(-c2ccccc2)c1C(F)(F)F)N(C)C (centres undefined)	-10.14
Fc1ccccc1Cn1c(C2CCNCC2)cc2cccnc21	-23.54
CC(C)(C)C(=O)NCCCn1cncn1	32.55
CC(=O)Nc1cccc(OCCNC(=O)N(C)Cc2ccncc2)c1	-44.49
COCCNc1nc(C)nc2c1CCN(CC1CCC(N)CC1)CC2 (centres undefined)	57.67
O=C(O)c1ccn(COc2c(Cl)cccc2Cl)n1	10.62
CCN1CCN(CC(O)c2ccc(Br)cc2)CC1 (centres undefined)	63.46
CCc1ccc(CNc2ccccc2CN2CCC(O)CC2)o1	-10.29
Cc1ccc(S(=O)(=O)NC(C)C#N)cc1Br (centres undefined)	-29.94
CC(=O)NCC(=O)N1CCCC1c1ccc(CN2CCOCC2)cn1 (centres undefined)	26.22
CC(C)NC(=O)C1CN(C(=O)Nc2cccc(F)c2)CC12CCOCC2 (centres undefined)	9.53
Cc1cc(N2CCCC(O)(CN(C)C)CC2)nc(-c2ccccc2)n1 (centres undefined)	1.06
CCOC(=O)c1n[nH]cc1CN1CCCC(N(C)Cc2ccccc2)C1 (centres undefined)	52.3
CN(Cc1cccs1)C1CCC[C@@H]2CN(C(=O)c3cccn3C)C[C@H]12 (some centres undefined)	6.33
CC(=O)NCCC1CCCCN1S(=O)(=O)c1ccc2ccccc2c1 (centres undefined)	29.89
O=C(C1CC1)N1Cc2[nH]nc(COCc3cccnc3)c2C1	-14.61

Compound	INHIBITION [%]
O=C(NCCc1nnc2n1CCCCC2)N1CCC2(CCOC2)C1 (centres undefined)	69.67
Cc1n[nH]cc1CNC(=O)CCCc1cccs1	20.86
CN1CCCC2(CC1)CCN(C(=O)CCc1ccccc1O)CC2	48.21
Cc1cccc(S(=O)(=O)NC(=O)c2ccc3c(c2)nnn3C)c1	53.99
O=C(c1ccco1)N1C2CCC(O)(CC2)C1CO (centres undefined)	3.38
CC(=O)N(Cc1noc(C)n1)C1CCN(Cc2ccccc2C#N)C1 (centres undefined)	-21.31
CCn1cnnc1CNC(=O)N1CCN(c2ccccc2O)CC1	-3.06
CC(C)N(C)S(=O)(=O)c1ccc2c(c1)CCN(C(=O)c1cscn1)C2	-68.29
Cc1cc(NCCO)nc(-c2ccccc2O)n1	-4.81
O=C1CC[C@@H](C(=O)N2CCc3[nH]nc(COc4cccc(Cl)c4)c3C2)N1	51.85
CCS(=O)(=O)N1CCc2ccc(NC(=O)Nc3cccc(SC)c3)cc21	47.4
CC(C)c1n[nH]c(C2CN(C(=O)c3cc4c(s3)CCC4)CCO2)n1 (centres undefined)	10.53
Cc1noc([C@H]2C[C@@H]3CCN(C(=O)N(C)C)C[C@H]3O2)n1	-7.58
COCc1nc(C2CC2)nn1-c1cc(Cl)ccc1OC	52.98
CN(C)CCn1c([C@@H]2CCCO2)cc2cccnc21	47.82
Cc1ccoc1C(=O)N1C[C@@H]2[C@@H](C1)OCC(=O)N2Cc1cccnc1	-2.91
Cc1ccc2c(c1)C(=O)NCC1(CCN(C(=O)c3sccc3C)CC1)O2	46.15
CC(C)N(C)[C@@H]1CCN(c2ncccn2)[C@H]1Cc1ccncc1	11.9
Cc1n[nH]c2c1C(c1ccncc1)SCC(=O)N2 (centres undefined)	19.08
O=C(c1cccnc1O)N(Cc1cccs1)CC1CCCO1 (centres undefined)	64.9
NC(=O)CN1CCCN(C(=O)Cc2ccc(Br)cc2)CC1	11.24
CC(C)C[C@@H](CO)n1cc(-c2cncnc2)nn1	26.99
COC(=O)[C@H]1C[C@@H](O)CCN1S(=O)(=O)c1cc(Cl)ccc1OC	55.18
COCC(O)CN(C)c1ccnc2ccc(Cl)cc12 (centres undefined)	-33.34
CS(=O)(=O)N1CCN(C(=O)c2cncs2)CC(C(N)=O)C1 (centres undefined)	-33.32
CCN1C(=O)CCC12CCCN(CCc1ccccc1)C2 (centres undefined)	56.76

Compound	INHIBITION [%]
Cc1nc2[nH]cnc(NCCN3CCOCC3)c-2n1	-7.81
O=C(CCO)N[C@H]1CN(CC2CCC2)C[C@@H]1c1ccccc1	75.86
O=C1C[C@H]2[C@@H](CCN2C(=O)Cc2ccsc2)N1Cc1cccnc1	52.91
CN(CCc1ccccn1)C(=O)C1Cc2ccccc2CN1C (centres undefined)	31.78
COc1ccc(CCN(C)C(=O)CN2C(=O)OC[C@@H]2C(C)C)cc1OC	-4.77
Cc1ncc(CNCC(=O)NCC(F)(F)F)n1-c1ccccc1	48.21
O=C(Cc1ccc(S(=O)(=O)C(F)F)cc1)N1CCCC1	33.7
CNC(=O)CN1CC[C@H]2CN(C(=O)c3ccc(C)nc3)C[C@H]2C1	40.83
CC(C)CN1CCN(C(=O)c2ccn(C)c(=O)c2)CC1	1.36
CNC(=O)c1csc(-c2ccoc2)n1	52.3
COCCN1CCC2(CC1)CC(NC(=O)CN(C)C)c1ccccc1O2 (centres undefined)	48.52
Fc1cccc(N2CCc3ncnc(N4CCOCC4)c3CC2)c1	-7.49
CC(C)Cc1cc(NC(=O)c2ccccn2)n(C)n1	7.13
CCOc1ccccc1OC1CCN(C(=O)c2cnns2)CC1	73.34
CNC(=O)COc1ccc(CNCc2c(C)nn(C)c2N(C)C)cc1	-5.7
COCCN1CCC2(CC1)CC(Nc1ccc(C)nn1)CO2 (centres undefined)	7.72
COCCN(CCN(C)C)C(=O)NC1CC1	-25.13
O=C(CCc1ccc(Cl)s1)NCc1nnc2n1CCCCC2	58.05
CCc1cc(NC(=O)C(c2cccc(F)c2)N2CCOCC2)[nH]n1 (centres undefined)	35.36
Cc1cn[nH]c1C1COCCN1C(=O)c1ccc2c(c1)CCCC2 (centres undefined)	72.17
Cc1ccnc(NC(=O)c2ccc(C)o2)c1	-4.26
CN(C(=O)c1ccc[nH]1)C1CC(=O)N(Cc2ccccc2)C1=O (centres undefined)	29.91
Cc1nc(CNC(=O)Nc2ccc(N(C)C)nc2)sc1C	74.34
Cc1cnn(CC2CN(Cc3nc(-c4ccccn4)no3)CCO2)c1 (centres undefined)	-5.09
CCc1cnc(N)nc1NC(C)c1ccc(C)c(C)c1 (centres undefined)	35.84
Cc1cc2cc(Nc3c(C#N)c(=O)n(C)c(=O)n3C)ccc2[nH]1	13.53

Compound	INHIBITION [%]
Cc1nc(NC(=O)CN2CCc3c(nc(C(C)C)n3C)C2)sc1C	-1.14
Cc1ccc(C(=O)N2CCN(C)C3(CCC(=O)N(C)CC3)C2)c(F)c1 (centres undefined)	18.22
Cc1nc(C)n(CC2CCCN2CCCOc2ccc(F)cc2)n1 (centres undefined)	-8.1
COC(=O)c1ccc(NC(C)c2ccc3c(c2)CCC(=O)N3)nn1 (centres undefined)	34.22
CC(C)(C)CC(=O)NC[C@H]1OC[C@@H](NCc2ccccn2)[C@@H]1O	16.43
N#Cc1cccc(C(=O)NC2CCc3c(ccc(=O)n3CC3CC3)C2)c1 (centres undefined)	-7.45
CN(CCn1cccn1)S(=O)(=O)c1cccc(F)c1C#N	-2.19
O=C1CN(C(=O)c2cc3c(F)cc(Br)cc3[nH]2)CCN1	-10
O=C(C1CCCc2[nH]ncc21)N1CCCCCC1 (centres undefined)	-0.54
CN1CCCCCC1C(=O)NCCCn1ncc2ccccc21 (centres undefined)	54.78
NC(=O)CN1CCCC(CCCc2ccccn2)(C(N)=O)C1 (centres undefined)	12.8
CNS(=O)(=O)c1ccc(CNC(=O)NCC2CCCO2)cc1 (centres undefined)	39.32
COc1ccc(CN2CCO[C@H]3[C@H](OCc4ccncc4)CC[C@@H]32)cc1	-3.18
Cc1ccc2c(c1)C(=O)NCC1(CCN(C(=O)c3ccccn3)CC1)O2	38.12
CCn1ncc(Br)c1CN(C)S(=O)(=O)c1ccc(C)cc1	0.3
CC(C)c1cnc(CN(C)C2CCN(CCCc3cnn(C)c3)C2)o1 (centres undefined)	59.23
O=C(NCc1ncc(-c2ccccc2)o1)NC1CCC(O)CC1 (centres undefined)	13.58
COCCCN1CCN([C@@H]2c3ccccc3C3(CCNCC3)[C@H]2O)CC1	-13.79
CCc1nccn1C1CCCN(C(=O)c2ccc3c(c2)OCCO3)C1 (centres undefined)	-14.17
Cc1noc(C)c1-c1ccc(C2CCCN2C(=O)c2ccncn2)nc1 (centres undefined)	5.15
CN(C)CCn1c2c(ccc1=O)CCN(C(=O)c1cccs1)CC2	53.27
CC(C)C(NC(=O)NCc1cccnc1N(C)C)c1cccs1 (centres undefined)	-16.65
FC(F)(F)c1nc(NC2CCc3ncnn3C2)c2ccccc2n1 (centres undefined)	-8.8
Cc1cccnc1NC(=O)N(CCO)Cc1ccsc1	36.95
Cc1nc(N2CCCC2)nc2c1CCN(C(=O)NC1CCCC1)CC2	40.28
Cc1cc(C(=O)N2CCCC(O)(CN3CCCC3)C2)ccc1Cl (centres undefined)	19.36
